Results: PubChem BioAssay AID651599 (National Center for Advancing Translational Sciences (NCATS), 2012)
Results filed as inconclusive are left out. Unmarked numbers belong to inactive results. Activity calls are given as the source filed them. Calls follow the shape of the dose curve; as a rule, active = well fitted inhibition curve with a large enough effect; inconclusive = small, poorly fitted or top-dose-only effect; inactive = no such curve, though single readings can be large or run the other way.

target: Tumor susceptibility gene 101 protein (Homo sapiens) (UniProt Q99816); test: qHTS Assay for Iinhibitors of HIV-1 Budding by Blocking the Interaction of PTAP/TSG101: Hit Validation in TR assay; conditions: Tsg101 binding domain + Texas Red-labeled PTAP peptide, fluorescence polarization, 20 min; series mostly up to 57.5 µM; activity change, negative = inhibition: at the top concentration
From the text: Stages of the HIV-1 replication cycle, specifically virus assembly and release, provide underexploited targets for the development of novel antiviral inhibitors. The late stages of HIV-1 replication are mediated by the Gag precursor protein, Pr55Gag. Expression of Pr55Gag is both necessary and sufficient for the production of virus-like particles from Gag-expressing cells. The Gag protein hijacks key host proteins involved in endocytic machinery of the host cell to promote endosomal processing and viral budding. The budding process requires a direct interaction between a […] (PTAP) motif in the p6 domain of Gag and the cellular endosomal sorting protein known as Tsg101. In this way, the Gag PTAP motif promotes the host cells to recruit viral particles to the plasma membrane where the new viral particles are released, effectively turning the host cells into viral factories. A fluorescence anisotropy assay has been developed to quantitatively measure the PTAP-Tsg101 interaction which can be used to screen for inhibitors of this interaction.
This hit validation assay is similar to the primary assay but uses the Texas Red label instead of FITC.
NIH Molecular Libraries Probe Production Network [MLPCN]
NIH Chemical Genomics Center [NCGC]
PI Name: Dr. Eric Freed, NCI
Two uL of the Tsg101 binding domain in buffer (10 mM HEPES pH 7.5; 0.15 M NaCl, 0.01% Tween 20; 3 mM EDTA;0.1 mM TCEP) was dispensed into Greiner black MB 1536-well plates (final concentration 10 uM). Then, 23 nL of compounds or DMSO were delivered to each well using a pin tool. Finally, 2 uL of a TR-labeled peptide containing the PTAP motif (1) in the same buffer was dispensed (50 nM final concentration) and the binding was allowed to proceed for 20 min. at r.t. Fluorescent polarization was determined using TR excitation and polarized emission filters on a Perkin Elmer Viewlux.
Keywords: Tsg101, PTAP, Gag, HIV, fluorescent polarization, MLSMR, MLPCN, NIH Roadmap, qHTS, NCGC
% is scaled to controls: 0 for no effect and ±100 for the full control effect; potency is read from the fitted curve at half-maximal effect.

Tumor susceptibility gene 101 protein (Homo sapiens), sequence (Q99816 whole entry, looked up, the tested form may be a part): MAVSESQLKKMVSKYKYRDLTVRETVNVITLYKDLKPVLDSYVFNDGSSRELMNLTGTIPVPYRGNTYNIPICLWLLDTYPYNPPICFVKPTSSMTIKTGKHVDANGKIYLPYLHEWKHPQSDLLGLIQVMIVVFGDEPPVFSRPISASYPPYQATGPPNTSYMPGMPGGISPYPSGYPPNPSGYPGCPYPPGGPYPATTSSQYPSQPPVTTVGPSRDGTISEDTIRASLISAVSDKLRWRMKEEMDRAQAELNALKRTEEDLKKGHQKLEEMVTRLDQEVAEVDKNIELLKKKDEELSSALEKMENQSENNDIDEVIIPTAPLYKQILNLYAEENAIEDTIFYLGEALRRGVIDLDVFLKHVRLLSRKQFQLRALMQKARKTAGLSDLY

`CCCN1CCCc2cc(CN)ccc21` was tested. Which “activity change, negative = inhibition” value did it give?
Its value is -2.1%.

How did the “activity change, negative = inhibition” value turn out when `O=C(C1=NN(c2ccccc2)C2C(=O)N(c3ccccc3)C(=O)C12)c1ccccc1` (stereo not given) was run?
Its value is -19.4%.

`O=c1oc2c(CN3CCCCC3)c(O)ccc2cc1-c1nc2ccccc2[nH]1` was tested. Which “activity change, negative = inhibition” value did it give?
Its value is -9.27%.

For `Cc1cc(=O)c2c([nH]1)c(C)cc1[nH]c(C)c(C)c12`, which “activity change, negative = inhibition” value is on record?
Its value is 7.34%.

How did the “activity change, negative = inhibition” value turn out when `N#CC(C(=O)NCc1ccccc1)c1nc2ccccc2nc1N1CCCC1` (stereo not given) was run?
Its value is 28.4%.

With `CC1(C)CC(=O)C2=C(C1)OC(N)=C(C#N)[C@@H]2c1ccccc1[N+](=O)[O-]` as the compound, how does the “activity change, negative = inhibition” value read?
Its value is -8.7%.

`CC(=O)N(/N=C1/C(=O)Nc2ccccc21)c1ccccc1` was tested. Which “activity change, negative = inhibition” value did it give?
Its value is 20.8%.

`CN1CC=C2C(C#N)=C(N)C(C#N)(C#N)[C@H](c3ccoc3)[C@H]2C1` was tested. Which “activity change, negative = inhibition” value did it give?
The value was 2.73%.

`CC(=O)Nc1ccc2nc3c(=O)[nH]c(=O)[nH]c3nc2c1` was tested. Which “activity change, negative = inhibition” value did it give?
Its value is -18.7%.

How did the “activity change, negative = inhibition” value turn out when `COc1ccc(-c2cc(C(F)(F)F)c3c(N)c(C(=O)NCCSC)sc3n2)cc1` was run?
Its value is -20.5%.

How did the “activity change, negative = inhibition” value turn out when `N#C/C(=C\c1ccccn1)c1nc2ccccc2s1` was run?
Its value is 40.6%.

Which “activity change, negative = inhibition” value does the source give for `O=C1c2ccccc2S(=O)(=O)c2cc(N3CCN(C(=O)c4ccccc4)CC3)ccc21` here?
Its value is 5.28%.

How did the “activity change, negative = inhibition” value turn out when `CCC(=O)Oc1ccc2c(c1)O/C(=C\c1ccco1)C2=O` was run?
The value was -3.58%.

How did the “activity change, negative = inhibition” value turn out when `COc1cc(-c2cc(-c3ccc(N)cc3)[nH]c(=O)c2C#N)cc(OC)c1OC` was run?
The value was -7.76%.

How did the Potency turn out when `CCCCn1c(=O)[nH]c2nc3cc(N)ccc3nc2c1=O` was run?
The Potency was 11.6 µM (active).

With `O=c1ccc2cc3c4c(c2o1)CCCN4CCC3` as the compound, how does the “activity change, negative = inhibition” value read?
Its value is -21.1%.

How did the “activity change, negative = inhibition” value turn out when `CCCCNc1ccc2c3c(cccc13)C(=O)N(CCCC)C2=O` was run?
Its value is -13.2%.

`O=C1/C(=N\S(=O)(=O)c2cccs2)C([n+]2ccccc2)=C([O-])c2ccccc21` was tested. Which “activity change, negative = inhibition” value did it give?
The value was -29.3%.

For `CC(C)CCN1C(=O)c2cccc3c(N)ccc(c23)C1=O`, which “activity change, negative = inhibition” value is on record?
The value was -6.02%.

For `COc1ccc2nc(N3CCCC3)c(C#N)cc2c1`, which “activity change, negative = inhibition” value is on record?
Its value is 8.29%.

For `CCN(CC)C1=CC2=CC(=C(C#N)C#N)CCC2CC1` (stereo not given), which “activity change, negative = inhibition” value is on record?
The value was 5.9%.

With `COC(CNC(=O)c1ccc2c3c(onc13)-c1ccccc1C2=O)OC` as the compound, how does the “activity change, negative = inhibition” value read?
Its value is -20.6%.

For `CN1C(=O)NC(c2ccccc2[N+](=O)[O-])C2=C1CCCC2=O` (stereo not given), which “activity change, negative = inhibition” value is on record?
Its value is 3.67%.

How did the “activity change, negative = inhibition” value turn out when `O=C1N=C(N2C=CC(=C3C=CNC=C3)C=C2)/C(=C/N=NC(=O)c2ccccc2O)S1` was run?
The value was 8.22%.

`O=S(=O)([N-]c1nc2ccccc2nc1-[n+]1ccc(-c2ccncc2)cc1)c1ccccc1` was tested. Which “activity change, negative = inhibition” value did it give?
Its value is -18.2%.

`CC(=O)N1c2ccccc2C(=O)C1N1CCCCC1` (stereo not given) was tested. Which “activity change, negative = inhibition” value did it give?
The value was 7.64%.

With `O=C1C=CC(=O)c2c(O)c(CO)c(CO)c(O)c21` as the compound, how does the “activity change, negative = inhibition” value read?
The value was -27.2%.

For `Nc1ccc2c3c(cccc13)-c1ccccc1-2`, which “activity change, negative = inhibition” value is on record?
Its value is -5.02%.

With `CSC1=NSC2=NC(=O)/C(=C\c3coc4ccccc4c3=O)C(=N)N12` as the compound, how does the “activity change, negative = inhibition” value read?
The value was 37.4%.

For `Cc1ccccc1C1CC(=O)Oc2cc(O)ccc21` (stereo not given), which “activity change, negative = inhibition” value is on record?
Its value is -17.9%.

With `Oc1ccc2ccccc2c1-c1sc(Nc2ccccc2)n[n+]1-c1ccc(F)cc1` as the compound, how does the “activity change, negative = inhibition” value read?
The value was 3.44%.

`Clc1ccc(C2=CC(c3ccco3)n3ncnc3N2)cc1` (stereo not given) was tested. Which “activity change, negative = inhibition” value did it give?
Its value is 18.6%.

With `O=c1c(/C=C(\O)c2ccccc2)nc2ccccc2n1-c1ccccc1` as the compound, how does the “activity change, negative = inhibition” value read?
Its value is 10.3%.

`CC1CC(C)CN(C(=O)c2ccc3c(c2NCCO)C(=O)c2ccccc2C3=O)C1` (stereo not given) was tested. Which “activity change, negative = inhibition” value did it give?
The value was -24.3%.

For `Cc1c2ccccc2nc2c(F)c(NCCO)c(F)c(F)c12`, which “activity change, negative = inhibition” value is on record?
Its value is 11.2%.

With `O=C(OCCN1C(=O)c2cccc3c(N4CCOCC4)ccc(c23)C1=O)c1ccc(Cl)cc1` as the compound, how does the “activity change, negative = inhibition” value read?
The value was -16.3%.

`Cc1c2ccccc2nc2c(F)c(NC(C)C)c(F)c(F)c12` was tested. Which “activity change, negative = inhibition” value did it give?
Its value is 60.3%.

How did the Potency turn out when `O=C(C1=NN(c2ccccc2)C2C(=O)N(c3cccc(Cl)c3)C(=O)C12)c1ccccc1` (stereo not given) was run?
The Potency was 29.1 µM (active).

With `O=C(NC1CCCCC1)c1cccc2c1C(=O)c1ccc(N3CCC(Cc4ccccc4)CC3)cc1S2(=O)=O` as the compound, how does the “activity change, negative = inhibition” value read?
Its value is -4.15%.

For `O=C(CCN1C(=O)/C(=C/c2ccco2)SC1=S)Nc1ccc(O)cc1C(=O)O`, which “activity change, negative = inhibition” value is on record?
The value was -21.6%.
